Measured values reported in PubChem BioAssay (EPA / NIEHS).
Calls of active or inactive are those of the source. How the source made its calls: active means hit-call score of the fitted dose curve at least 0.9, where 1 is the maximum; inactive means score below 0.9.

test: ATG_EGR_CIS: Attagene CIS-FACTORIAL HepG2 Assay for human Early Growth Response 1 (EGR1) (AID 2282938); settings: HepG2 Attagene CIS-FACTORIAL EGR reporter mRNA; actives raise or lower the signal
Description: ATG_CIS is a cell-based, multiplexed-readout assay that uses HepG2, a human liver cell line, with measurements taken at 24 hours after chemical dosing in a 24-well plate.ATG_EGR_CIS is one of 52 assay component(s) measured or calculated from the ATG_CIS assay. It is designed to make measurements of mRNA induction, a form of inducible reporter, as detected with fluorescence intensity signals by Reverse transcription polymerase chain reaction (RT-PCR) and Capillary electrophoresis technology.Data from the assay component ATG_EGR_CIS was analyzed into 1 assay endpoint. This assay endpoint, ATG_EGR_CIS, was analyzed with bidirectional fitting relative to DMSO as the negative control and baseline of activity. Using a type of inducible reporter, measures of mRNA for gain or loss-of-signal activity can be used to understand the reporter gene at the transcription factor-level as they relate to the gene EGR1. Furthermore, this assay endpoint can be referred to as a primary readout, because this assay has produced multiple assay endpoints where this one serves a reporter gene function. To generalize the intended target to other relatable targets, this assay endpoint is annotated to the dna binding intended target family, where the subfamily is zinc finger.
Human liver HepG2 cells are transiently transfected with multiple reporter transcription units (MRTUs) in 6-well plates using FuGene 6 reagent (Roche; 3 ml FuGene/1 mg DNA). The MRTU constructs are regulated by a cis-regulating element (promoter). […] A major difference between the CIS and TRANS system is that in CIS activities of endogenous TFs are measured, whereas the TRANS assay evaluates changes in activities of exogenous, chimeric NR-Gal4 proteins. […] At the end of 24 hour incubation, total RNA was isolated using TriZol reagent (Invitrogen). The isolated RNA is then reverse-transcribed using oligo(dT) primer and Mo-MLV reverse transcriptase (Invitrogen) with DNAse I (Ambion) treatment for 30 min. The one-tenth of the produced cDNA was amplified by PCR using Taq DNA polymerase (Invitrogen) and two reporter sequence-specific primers. The PCR products were fluorescently labeled by primer extension with 6-arboxyfluorescein (6-FAM) 5'-labeled reporter sequence-specific primer (2 min at 95 C, 20 s at 68 C and 10 min at 72 C) and these products were digested with 5U of HpaI (New England Biolabs) for 2h at 37 C. The fragments were purified using Qiaquick PCR columns (Qiagen), analyzed on an ABI 3130xL genetic analyzer (Applied Biosystems) with peak positions identified by using a set of X-rhodamine (ROX)-labeled MapMarker1000 molecular weight standards (BioVentures). The raw capillary electrophoresis data was processed using Attagraph software (Attagene).

Q: With O=C1c2ccccc2C(=O)c2c(O)ccc(O)c21 as the compound, how does the outcome read?
A: The outcome was “inactive”.

Q: For CCCN(CCC)S(=O)(=O)c1ccc(C(=O)O)cc1, which outcome is on record?
A: The outcome was “inactive”.

Q: Which outcome does the source give for CCCCCCOC(=O)CCC here?
A: The outcome was “inactive”.

Q: With C=CC(C)(O)CCC=C(C)C (stereo not given) as the compound, how does the outcome read?
A: The outcome was “inactive”.

Q: With CC(C)(C)C1=CC(=O)C(C(C)(C)C)=CC1=O as the compound, how does the AC50 read?
A: Its AC50 is 50 µM (active).

Q: Which outcome does the source give for CCOC(=O)c1ccc(N)cc1 here?
A: Its outcome is “inactive”.

Q: For CC(=O)O[C@@H]1C[C@@H]2CC[C@@]1(C)C2(C)C, which outcome is on record?
A: Its outcome is “inactive”.

Q: With CC(C)CC(C)CC(O)CC(C)C (stereo not given) as the compound, how does the outcome read?
A: The outcome was “inactive”.

Q: Which outcome does the source give for CCC(=O)OCCOc1ccccc1 here?
A: Its outcome is “inactive”.

Q: For CCC1(C)NC(=O)NC1=O (stereo not given), which outcome is on record?
A: The outcome was “inactive”.

Q: With CCNCCO as the compound, how does the outcome read?
A: Its outcome is “inactive”.

Q: With OCc1cccc(Oc2ccccc2)c1 as the compound, how does the outcome read?
A: Its outcome is “inactive”.

Q: For CC(=O)c1c(C)c([N+](=O)[O-])c(C(C)(C)C)c([N+](=O)[O-])c1C, which outcome is on record?
A: The outcome was “inactive”.

Q: Which outcome does the source give for CCCC(=O)OCCc1ccccc1 here?
A: The outcome was “inactive”.

Q: For O=C(O)c1ccc(O)cc1, which outcome is on record?
A: Its outcome is “inactive”.

Q: With C=C(C)C(=O)OCCOC1CC2CC1C1C=CCC21 (stereo not given) as the compound, how does the outcome read?
A: The outcome was “inactive”.

Q: Which outcome does the source give for CSCCC=O here?
A: The outcome was “inactive”.

Q: Which outcome does the source give for CCN(CC)C(=O)N(CC)CC here?
A: Its outcome is “inactive”.

Q: With C=Cc1ccc(C(C)(C)C)cc1 as the compound, how does the outcome read?
A: Its outcome is “inactive”.

Q: For CCCCCCCCCCCCCCCC(=O)OC/C=C(C)/C=C/C=C(C)/C=C/C1=C(C)CCCC1(C)C, which outcome is on record?
A: Its outcome is “inactive”.

Q: For Oc1ccc2cc(SSc3ccc4cc(O)ccc4c3)ccc2c1, which AC50 is on record?
A: Its AC50 is 27.7 µM (active).

Q: For C[Si]1(C)O[Si](C)(C)O[Si](C)(C)O1, which outcome is on record?
A: Its outcome is “inactive”.

Q: For CCCCN(CCCC)C(=O)N(CCCC)CCCC, which outcome is on record?
A: The outcome was “inactive”.

Q: Which outcome does the source give for C=C(C)[C@H]1CC=C(C)C(=O)C1 here?
A: Its outcome is “inactive”.

Q: With NC1CCCCC1N (stereo not given) as the compound, how does the outcome read?
A: Its outcome is “inactive”.

Q: With CC/C=C\CC/C=C/CO as the compound, how does the outcome read?
A: The outcome was “inactive”.

Q: Which AC50 does the source give for C=Cc1ccncc1 here?
A: Its AC50 is 37.1 µM (active).

Q: Which outcome does the source give for CC(C)(C)OC(=O)c1ccc(O)cc1 here?
A: The outcome was “inactive”.

Q: With CCCCCc1ccco1 as the compound, how does the AC50 read?
A: Its AC50 is 108 µM (active).

Q: Which outcome does the source give for C=C1CC[C@H](O)C/C1=C/C=C1\CCC[C@]2(C)[C@@H]([C@H](C)/C=C/[C@H](C)C(C)C)CC[C@@H]12 here?
A: The outcome was “inactive”.

Q: For O=C(O)CNc1ccccc1, which outcome is on record?
A: Its outcome is “inactive”.

Q: With OCC(O)c1ccccc1 (stereo not given) as the compound, how does the outcome read?
A: The outcome was “inactive”.

Q: For COc1ccccc1N=Nc1c(S(=O)(=O)O)cc2cc(S(=O)(=O)O)cc(NC(C)=O)c2c1O, which outcome is on record?
A: Its outcome is “inactive”.

Q: Which outcome does the source give for CCOC(=O)COC(=O)c1cc(Oc2ccc(C(F)(F)F)cc2Cl)ccc1[N+](=O)[O-] here?
A: The outcome was “inactive”.

Q: With CC1CCC(C(C)C)C(O)C1 (stereo not given) as the compound, how does the outcome read?
A: The outcome was “inactive”.

Q: Which outcome does the source give for O=C1OC(=O)c2c(Br)c(Br)c(Br)c(Br)c21 here?
A: Its outcome is “inactive”.

Q: Which outcome does the source give for CCOc1ccc(N=Nc2ccc(C=Cc3ccc(N=Nc4ccc(OCC)cc4)cc3S(=O)(=O)O)c(S(=O)(=O)O)c2)cc1 here?
A: The outcome was “inactive”.

Q: For OCCc1ccccc1, which outcome is on record?
A: The outcome was “inactive”.

Q: For CC(CN=Cc1ccccc1O)N=Cc1ccccc1O (stereo not given), which outcome is on record?
A: The outcome was “inactive”.

Q: Which outcome does the source give for CCCOCCO here?
A: The outcome was “inactive”.
